Source: PubChem BioAssay
FLuc counter: inhibits or activates purified firefly luciferase, miR-21 counter-screen | 6.9% of 360,000 active | Potency, µM (top dose mostly 57.5 µM), for the others: at the top dose activity change, negative = inhibition, hits mostly inhibitors | AID 588342 | purified FLuc, Km substrates, luminescence inhibition | P08659;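 note: plate controls were vehicle for no effect and reference inhibitor for full effect; nearly all actives have a fitted effect of over 55% in size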
Target sequence (P08659 whole entry, looked up): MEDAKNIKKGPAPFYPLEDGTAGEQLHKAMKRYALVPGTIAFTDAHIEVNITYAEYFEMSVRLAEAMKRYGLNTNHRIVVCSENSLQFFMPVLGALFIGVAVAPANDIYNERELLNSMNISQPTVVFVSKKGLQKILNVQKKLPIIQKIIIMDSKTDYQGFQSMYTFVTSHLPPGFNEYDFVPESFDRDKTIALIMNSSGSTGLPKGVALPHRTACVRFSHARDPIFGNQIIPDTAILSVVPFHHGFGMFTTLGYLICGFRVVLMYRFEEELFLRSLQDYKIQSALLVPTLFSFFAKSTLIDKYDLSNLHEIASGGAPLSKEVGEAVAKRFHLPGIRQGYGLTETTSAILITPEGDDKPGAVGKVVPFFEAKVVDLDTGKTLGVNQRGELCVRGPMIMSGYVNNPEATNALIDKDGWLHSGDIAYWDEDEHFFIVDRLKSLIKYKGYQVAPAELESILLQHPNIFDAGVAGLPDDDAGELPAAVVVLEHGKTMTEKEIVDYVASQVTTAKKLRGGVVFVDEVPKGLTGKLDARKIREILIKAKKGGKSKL
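Biochemical qHTS of compounds, final roughly 60 µM downward over six points, against 10 nM purified firefly luciferase using Km concentrations of substrates (10 uM D-luciferin, 10 uM ATP) in Tris acetate pH 7.5 buffer; luminescence output.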
KinaseGlo FLuc: counter-screen: inhibitors of Kinase-Glo firefly luciferase; Q27757; Kinase-Glo luciferase, ATP luminescence, 8 min; Potency, µM (series often up to 38.3 µM), for inactives: at the top dose activity change, negative = inhibition, usual class: inhibitors; 0.28% of 200,000 active; note: % is set by controls: 0 for no effect and ±100 for the full control effect; nearly all actives have a fitted effect of over 60% in size
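Recombinant Kinase-Glo luciferase, 10 uM ATP (linear range), luciferin; imidazole pH 7.2 / KCl / MgCl2 / Tween / BSA buffer; 8 min RT; luminescence.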
NPC1 promoter act: activates the NPC1 promoter. AID 485313. 2.4% of 320,000 active. Huh7 NPC1 promoter luciferase reporter, 24 h. Potency, µM (highest dose often 9.22 µM), for inactives: top-dose activation, hits mostly activators; note: % of control where 0% means no effect; nearly all actives have a fitted effect of over 60% in size
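In 1536-well qHTS, Huh7 cells harboring an NPC1 promoter–luciferase construct received compound for 24 h; activation was quantified by luminescence following luciferase reagent addition.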
ELG1 genotoxic: induces genotoxicity in HEK293T cells with luciferase-tagged ELG1. Potency, µM (doses to about 46 µM), inactives show at the top dose activity change, positive = activation, actives largely listed as activators. AID 504466. 1.3% of 330,000 active. HEK293T ELG1-luciferase reporter, luminescence, 16 h; note: % of control where 0% means no effect; nearly all actives have a fitted effect of over 60% in size
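After overnight (16 hr) compound treatment at 37 °C, ELG1-luciferase HEK293T cells were lysed with ONE-Glo; luminescence quantified 30 min later at room temperature.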
SMN2 splice up: SMN2 splice variant enhancement; HEK293 SMN2-luciferase splicing reporter, luminescence, 30-36 h; Potency, µM (series often up to 46.1 µM), for inactives: at the highest dose activity change, positive = activation, hits mostly activators; 2.8% of 210,000 active; AID 1458; note: % of control where 0% means no effect; nearly all actives have a fitted effect of over 55% in size
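HEK293 cells carry an SMN2 minigene-luciferase reporter in which exon 7 inclusion puts luciferase in frame. Cells were seeded at 2000 cells/well, attached for 10-12 hours, then exposed to compounds for 30-36 hours at 37C before ONE-Glo luminescence.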
Rab9 promoter act: activators of Rab9 promoter; Huh7 Rab9 promoter-luciferase reporter, luminescence, 24 h; 2.8% of 320,000 active; AID 485297; Potency, µM (titrated, usually from 9.22 µM), for the others: at the top dose activation, negative = inhibition, usual class: activators; note: % of control where 0% means no effect; nearly all actives have a fitted effect of over 60% in size
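Huh7 cells stably carrying Rab9 promoter–luciferase reporter, plated 1500 cells/well, compound added after 2 h and incubated 24 h at 37 °C; luciferase luminescence then read after 10 min with detection reagent.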
The depositor's hits bear a star; ? = inconclusive; . = no result shown; [ ] = remark or other dose. Only some compounds are listed: those with a hit (about 7.4% of all), similar ones and a draw of the others. Calls come from the whole dose curve; as a rule, active = well fitted curve in the direction sought with a large enough effect; inconclusive = small, poorly fitted or top-dose-only effect, or another doubt; inactive = no such curve, though single readings can be large; an effect the other way counts as inactive or inconclusive. Potency is the fitted concentration of half-maximal effect.

SMILES	FLuc counter	KinaseGlo FLuc	NPC1 promoter act	ELG1 genotoxic	SMN2 splice up	Rab9 promoter act
O=C(Nc1cc(S(=O)(=O)N2CCOCC2)ccc1Cl)c1cc2ccccc2o1	.	.	-6.2%	-1.5%	.	1.9%
COC1=C/C(=C/c2c(N)n3cc(C)sc3nc2=O)C=CC1=O	3.79µM*	-1.4%	1.8%	2.3%	-6.3%	0.0%
NCc1ccccc1COc1ccccc1	1.0%	7.7%	-5.0%	-2.3%	-10.1%	-1.2%
CCOC(=O)c1sc(NC(=O)CSc2ncn(-c3ccccc3)n2)nc1C	1.1%	2.7%	-1.0%	-0.2%	-1.9%	-0.3%
CCn1cc(C(=O)OCC(=O)c2cc(C)n(-c3ccccc3F)c2C)c(=O)c2ccc(C)nc21	?	-1.8%	-0.7%	1.2%	12.3%	-6.1%
CC(C)c1nnc(NC(=O)c2ccc3c(c2)OCO3)s1	1.35µM*	-4.3%	0.447µM*	?	1µM*	0.282µM*
O=c1[nH]cnc2nn(-c3ccccc3)nc12	21.3µM*	-9.4%	?	?	?	?
COc1ccc(-c2csc(NC3CCCCC3)n2)c(OC)c1	23.9µM*	.	19.9%	?	.	22.7%
COC(=O)Cc1c(OC)ccn(CCc2c[nH]c3ccccc23)c1=O	16.9µM*	1.1%	?	?	11.2µM*	3.16µM*
COc1cc(SC)ccc1C(=O)Nc1ccc2c(c1)OCO2	1.35µM*	-3.4%	0.891µM*	2.59µM*	11.2µM*	1.58µM*
COc1ccc(-c2cc(C(=O)Nc3ccc(C)c(C)c3)no2)cc1	-1.1%	.	10.2%	4.0%	.	22.5%
O=C(OCc1nc2ccccc2s1)c1cc2ccccc2oc1=O	19µM*	-1.2%	11.4%	?	-2.2%	4.1%
O=C(COc1ccc2c(c1)OCO2)Nc1ccc(Cl)cn1	13.5µM*	.	2µM*	?	.	3.55µM*
CC1CCN(c2ccc3nnc(CCC(=O)N4CCCCC4)n3n2)CC1	3.3%	.	-1.4%	3.2%	.	-3.3%
COCCN(C(=O)CSc1nnc(-c2cccc(F)c2)n1N)c1c(N)n(CC(C)C)c(=O)[nH]c1=O	4.5%	.	-2.6%	3.9%	.	8.5%
Cc1ccc(Cl)cc1-n1nnc(-c2nsc(NC(=O)c3ccccc3Cl)n2)c1C	12µM*	.	.	.	-24.5%	.
CC(C)(O)C#Cc1ccc([C@@H]2C[C@H]3CN(c4ccccc4)C(=O)[C@]34CCCN24)s1	3.3%	0.4%	-37.0%	-3.3%	?	-32.2%
Cc1ccc(N/C=C(/C#N)c2ccsc2)cc1C	2.39µM*	10.3%	.	.	12.6µM*	.
O=C(Nc1ccc(F)cc1)C1(S(=O)(=O)c2ccc(Cl)cc2)CC1	-1.2%	.	-4.5%	-4.2%	.	-3.2%
O=C(CSc1nc2ccc([N+](=O)[O-])cc2s1)c1ccc2ccccc2c1	-5.5%	-3.5%[7.66 µM]	-2.5%	-1.8%	-1.7%[9.22 µM]	-3.7%
COc1ccc(NC(=O)c2ccc(NC(=O)CSc3nc(N)cc(=O)[nH]3)cc2)cc1	-16.5%	.	3.3%	?	.	-4.8%
NNC(=O)[C@@H](O)[C@H](O)[C@H](O)CO	.	-1.0%[7.66 µM]	.	.	-3.1%[9.22 µM]	.
NNC(=O)COc1ccc(F)cc1	5.1%	-3.8%	-8.0%	-0.7%	-4.9%[1.84 µM]	-1.7%
CCN(CC)C(=O)Nc1cnc2ccccc2c1	?	0.2%	10.2%	6.8%	-4.1%	?
CCn1nnnc1SCC(=O)c1ccc(C)cc1	15.1µM*	-3.6%	?	?	3.0%	?
SMILES	FLuc counter	KinaseGlo FLuc	NPC1 promoter act	ELG1 genotoxic	SMN2 splice up	Rab9 promoter act
CSc1ncccc1C(=O)Nc1ccccc1N1CCOCC1	.	.	.	0.9%	.	.
CN(C)S(=O)(=O)c1cccc(NC(=O)c2cccc(N3C(=O)CCC3=O)c2)c1	2.4%	.	-3.4%	-0.3%	.	-3.4%
Cc1ccc(NC(=O)COc2cccc(Oc3ccccc3)c2)cc1S(=O)(=O)N1CCOCC1	-13.7%	.	-7.5%	-3.5%	.	-8.5%
COc1ccc(C(=O)Oc2ccc3c(-c4ccc(OC)cc4)cc(=O)oc3c2)cc1	.	-10.7%	.	.	-8.5%	.
CNC(=O)c1c(NC(=O)/C=C/c2ccccc2Cl)sc2c1CCC2	9.53µM*	.	.	.	.	.
Cc1ccc(S(=O)(=O)Nc2nc(-c3ccccc3)cs2)cc1	-1.4%	.	-1.3%	4.5%	.	2.8%
